Laboratory results taken from ChEMBL document CHEMBL2218924, “A broad activity screen in support of a chemogenomic map for kinase signalling research and drug discovery” (Biochem J, 2013).

What was measured:
[1] = target: T1, Testis-specific serine/threonine-protein kinase 1 (Homo sapiens) (UniProt Q9BXA7); settings: at 1 µM
T1 sequence (whole entry): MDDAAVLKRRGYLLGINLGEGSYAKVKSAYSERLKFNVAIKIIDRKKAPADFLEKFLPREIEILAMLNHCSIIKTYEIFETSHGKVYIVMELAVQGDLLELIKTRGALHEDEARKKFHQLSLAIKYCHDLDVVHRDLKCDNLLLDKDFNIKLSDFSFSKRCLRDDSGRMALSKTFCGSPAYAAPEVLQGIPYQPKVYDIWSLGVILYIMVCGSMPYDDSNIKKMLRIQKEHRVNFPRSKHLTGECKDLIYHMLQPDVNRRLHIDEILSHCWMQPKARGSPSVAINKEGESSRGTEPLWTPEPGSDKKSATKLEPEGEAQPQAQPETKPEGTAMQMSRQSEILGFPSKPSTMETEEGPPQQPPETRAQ

[2] = target: T1, Testis-specific serine/threonine-protein kinase 1 (Homo sapiens); settings: at 10 µM
[3] = target: T2, Testis-specific serine/threonine-protein kinase 2 (Homo sapiens) (UniProt Q96PF2); settings: at 10 µM
T2 sequence (whole entry): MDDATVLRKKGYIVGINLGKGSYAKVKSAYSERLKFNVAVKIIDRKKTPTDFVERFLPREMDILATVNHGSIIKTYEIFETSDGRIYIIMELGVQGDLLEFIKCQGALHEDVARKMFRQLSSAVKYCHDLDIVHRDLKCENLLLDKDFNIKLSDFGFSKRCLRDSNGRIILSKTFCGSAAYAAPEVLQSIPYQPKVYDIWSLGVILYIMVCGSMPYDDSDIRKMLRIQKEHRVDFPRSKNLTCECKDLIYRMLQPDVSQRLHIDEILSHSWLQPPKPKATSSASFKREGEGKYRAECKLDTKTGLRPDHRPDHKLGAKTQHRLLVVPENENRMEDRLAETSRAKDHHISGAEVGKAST

[4] = target: T3, Tyrosine-protein kinase Tec (Homo sapiens) (UniProt P42680); settings: at 1 µM
T3 sequence (whole entry): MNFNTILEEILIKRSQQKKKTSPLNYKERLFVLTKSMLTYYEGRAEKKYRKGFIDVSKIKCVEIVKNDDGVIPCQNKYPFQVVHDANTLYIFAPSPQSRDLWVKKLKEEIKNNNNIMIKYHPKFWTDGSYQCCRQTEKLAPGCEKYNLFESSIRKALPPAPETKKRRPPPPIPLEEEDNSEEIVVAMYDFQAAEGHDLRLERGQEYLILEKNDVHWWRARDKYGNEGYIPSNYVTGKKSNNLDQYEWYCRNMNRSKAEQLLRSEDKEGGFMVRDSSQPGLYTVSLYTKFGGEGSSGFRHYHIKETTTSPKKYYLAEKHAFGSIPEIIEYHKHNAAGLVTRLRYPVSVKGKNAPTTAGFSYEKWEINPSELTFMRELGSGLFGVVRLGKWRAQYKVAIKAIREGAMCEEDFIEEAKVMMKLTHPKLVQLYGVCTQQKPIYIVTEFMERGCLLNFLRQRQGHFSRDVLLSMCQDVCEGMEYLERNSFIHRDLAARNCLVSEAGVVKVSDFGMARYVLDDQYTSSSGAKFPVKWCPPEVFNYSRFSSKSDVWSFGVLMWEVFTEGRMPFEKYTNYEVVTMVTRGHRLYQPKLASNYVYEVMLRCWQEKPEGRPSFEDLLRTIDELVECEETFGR

[5] = target: T3, Tyrosine-protein kinase Tec (Homo sapiens); settings: at 10 µM
[6] = target: Angiopoietin-1 receptor (Homo sapiens) (UniProt Q02763); settings: at 1 µM
[7] = target: Angiopoietin-1 receptor (Homo sapiens) (UniProt Q02763); settings: at 10 µM
[8] = target: High affinity nerve growth factor receptor (Homo sapiens) (UniProt P04629); settings: at 1 µM
[9] = target: High affinity nerve growth factor receptor (Homo sapiens) (UniProt P04629); settings: at 10 µM
[10] = target: BDNF/NT-3 growth factors receptor (Homo sapiens) (UniProt Q16620); settings: at 1 µM
[11] = target: BDNF/NT-3 growth factors receptor (Homo sapiens) (UniProt Q16620); settings: at 10 µM
[12] = target: T4, Tyrosine-protein kinase TXK (Homo sapiens) (UniProt P42681); settings: at 1 µM
T4 sequence (whole entry): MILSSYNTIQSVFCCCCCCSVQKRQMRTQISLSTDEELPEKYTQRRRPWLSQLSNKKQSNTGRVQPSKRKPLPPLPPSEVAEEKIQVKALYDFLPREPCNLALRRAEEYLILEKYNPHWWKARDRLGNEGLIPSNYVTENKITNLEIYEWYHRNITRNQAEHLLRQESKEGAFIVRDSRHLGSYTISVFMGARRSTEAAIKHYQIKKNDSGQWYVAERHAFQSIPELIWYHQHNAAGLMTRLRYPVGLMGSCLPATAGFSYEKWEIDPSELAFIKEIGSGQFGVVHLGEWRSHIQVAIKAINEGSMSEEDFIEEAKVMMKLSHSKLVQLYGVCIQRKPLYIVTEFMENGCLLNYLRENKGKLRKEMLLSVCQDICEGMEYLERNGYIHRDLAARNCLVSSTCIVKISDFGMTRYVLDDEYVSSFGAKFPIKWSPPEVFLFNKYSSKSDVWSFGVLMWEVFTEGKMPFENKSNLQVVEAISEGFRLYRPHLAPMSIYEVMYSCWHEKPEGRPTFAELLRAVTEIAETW

[13] = target: T4, Tyrosine-protein kinase TXK (Homo sapiens); settings: at 10 µM
[14] = target: T5, Serine/threonine-protein kinase ULK2 (Homo sapiens) (UniProt Q8IYT8); settings: at 1 µM
T5 sequence (whole entry): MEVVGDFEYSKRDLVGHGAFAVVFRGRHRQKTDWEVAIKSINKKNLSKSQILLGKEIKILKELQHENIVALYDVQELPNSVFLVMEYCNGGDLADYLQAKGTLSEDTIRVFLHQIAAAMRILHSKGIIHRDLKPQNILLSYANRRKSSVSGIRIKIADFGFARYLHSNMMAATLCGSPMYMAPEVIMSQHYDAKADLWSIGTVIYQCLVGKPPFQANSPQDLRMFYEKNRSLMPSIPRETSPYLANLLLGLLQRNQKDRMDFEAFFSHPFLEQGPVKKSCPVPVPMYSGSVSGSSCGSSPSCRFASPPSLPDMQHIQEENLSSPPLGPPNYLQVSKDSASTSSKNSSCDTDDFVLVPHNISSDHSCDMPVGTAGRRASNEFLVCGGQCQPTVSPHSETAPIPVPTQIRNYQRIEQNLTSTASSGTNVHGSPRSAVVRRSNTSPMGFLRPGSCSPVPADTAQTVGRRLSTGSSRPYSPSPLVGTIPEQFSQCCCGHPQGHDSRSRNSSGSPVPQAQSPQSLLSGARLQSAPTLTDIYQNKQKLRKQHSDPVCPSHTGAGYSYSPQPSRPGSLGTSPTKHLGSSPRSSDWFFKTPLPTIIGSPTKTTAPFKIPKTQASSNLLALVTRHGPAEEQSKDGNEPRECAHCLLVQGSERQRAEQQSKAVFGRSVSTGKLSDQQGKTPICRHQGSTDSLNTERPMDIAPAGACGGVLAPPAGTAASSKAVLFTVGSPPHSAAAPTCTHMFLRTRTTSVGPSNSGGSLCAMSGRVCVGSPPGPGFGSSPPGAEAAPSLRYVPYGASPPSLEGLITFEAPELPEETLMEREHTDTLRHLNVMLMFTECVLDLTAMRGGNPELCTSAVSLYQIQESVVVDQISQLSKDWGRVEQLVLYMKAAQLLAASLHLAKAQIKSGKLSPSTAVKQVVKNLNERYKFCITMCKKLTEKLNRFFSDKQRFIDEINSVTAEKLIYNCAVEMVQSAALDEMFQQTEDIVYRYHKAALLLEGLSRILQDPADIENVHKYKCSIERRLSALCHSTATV

[15] = target: T5, Serine/threonine-protein kinase ULK2 (Homo sapiens); settings: at 10 µM
[16] = target: T6, Serine/threonine-protein kinase ULK3 (Homo sapiens) (UniProt Q6PHR2); settings: at 1 µM
T6 sequence (whole entry): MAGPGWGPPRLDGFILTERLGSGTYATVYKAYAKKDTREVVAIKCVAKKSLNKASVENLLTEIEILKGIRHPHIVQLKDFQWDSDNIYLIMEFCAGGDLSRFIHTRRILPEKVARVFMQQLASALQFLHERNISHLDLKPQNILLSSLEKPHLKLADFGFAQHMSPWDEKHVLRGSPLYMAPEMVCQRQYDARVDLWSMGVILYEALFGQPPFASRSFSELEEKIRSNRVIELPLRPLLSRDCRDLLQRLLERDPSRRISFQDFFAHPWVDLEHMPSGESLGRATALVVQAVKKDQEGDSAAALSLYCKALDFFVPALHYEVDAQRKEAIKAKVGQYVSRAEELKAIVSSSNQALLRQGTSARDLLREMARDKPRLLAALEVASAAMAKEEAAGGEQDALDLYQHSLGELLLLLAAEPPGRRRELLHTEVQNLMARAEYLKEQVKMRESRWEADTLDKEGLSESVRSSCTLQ

[17] = target: T6, Serine/threonine-protein kinase ULK3 (Homo sapiens); settings: at 10 µM
[18] = target: Serine/threonine-protein kinase VRK2 (Homo sapiens) (UniProt Q86Y07); settings: at 1 µM
[19] = target: Serine/threonine-protein kinase VRK2 (Homo sapiens) (UniProt Q86Y07); settings: at 10 µM
[20] = target: Serine/threonine-protein kinase WNK2 (Homo sapiens) (UniProt Q9Y3S1); settings: at 1 µM;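 further: residual WNK2 kinase activity expressed as percent of uninhibited control, assayed in MOPS buffer at pH 7.0 containing EDTA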
Serine/threonine-protein kinase WNK2 (Homo sapiens), sequence (Q9Y3S1 whole entry): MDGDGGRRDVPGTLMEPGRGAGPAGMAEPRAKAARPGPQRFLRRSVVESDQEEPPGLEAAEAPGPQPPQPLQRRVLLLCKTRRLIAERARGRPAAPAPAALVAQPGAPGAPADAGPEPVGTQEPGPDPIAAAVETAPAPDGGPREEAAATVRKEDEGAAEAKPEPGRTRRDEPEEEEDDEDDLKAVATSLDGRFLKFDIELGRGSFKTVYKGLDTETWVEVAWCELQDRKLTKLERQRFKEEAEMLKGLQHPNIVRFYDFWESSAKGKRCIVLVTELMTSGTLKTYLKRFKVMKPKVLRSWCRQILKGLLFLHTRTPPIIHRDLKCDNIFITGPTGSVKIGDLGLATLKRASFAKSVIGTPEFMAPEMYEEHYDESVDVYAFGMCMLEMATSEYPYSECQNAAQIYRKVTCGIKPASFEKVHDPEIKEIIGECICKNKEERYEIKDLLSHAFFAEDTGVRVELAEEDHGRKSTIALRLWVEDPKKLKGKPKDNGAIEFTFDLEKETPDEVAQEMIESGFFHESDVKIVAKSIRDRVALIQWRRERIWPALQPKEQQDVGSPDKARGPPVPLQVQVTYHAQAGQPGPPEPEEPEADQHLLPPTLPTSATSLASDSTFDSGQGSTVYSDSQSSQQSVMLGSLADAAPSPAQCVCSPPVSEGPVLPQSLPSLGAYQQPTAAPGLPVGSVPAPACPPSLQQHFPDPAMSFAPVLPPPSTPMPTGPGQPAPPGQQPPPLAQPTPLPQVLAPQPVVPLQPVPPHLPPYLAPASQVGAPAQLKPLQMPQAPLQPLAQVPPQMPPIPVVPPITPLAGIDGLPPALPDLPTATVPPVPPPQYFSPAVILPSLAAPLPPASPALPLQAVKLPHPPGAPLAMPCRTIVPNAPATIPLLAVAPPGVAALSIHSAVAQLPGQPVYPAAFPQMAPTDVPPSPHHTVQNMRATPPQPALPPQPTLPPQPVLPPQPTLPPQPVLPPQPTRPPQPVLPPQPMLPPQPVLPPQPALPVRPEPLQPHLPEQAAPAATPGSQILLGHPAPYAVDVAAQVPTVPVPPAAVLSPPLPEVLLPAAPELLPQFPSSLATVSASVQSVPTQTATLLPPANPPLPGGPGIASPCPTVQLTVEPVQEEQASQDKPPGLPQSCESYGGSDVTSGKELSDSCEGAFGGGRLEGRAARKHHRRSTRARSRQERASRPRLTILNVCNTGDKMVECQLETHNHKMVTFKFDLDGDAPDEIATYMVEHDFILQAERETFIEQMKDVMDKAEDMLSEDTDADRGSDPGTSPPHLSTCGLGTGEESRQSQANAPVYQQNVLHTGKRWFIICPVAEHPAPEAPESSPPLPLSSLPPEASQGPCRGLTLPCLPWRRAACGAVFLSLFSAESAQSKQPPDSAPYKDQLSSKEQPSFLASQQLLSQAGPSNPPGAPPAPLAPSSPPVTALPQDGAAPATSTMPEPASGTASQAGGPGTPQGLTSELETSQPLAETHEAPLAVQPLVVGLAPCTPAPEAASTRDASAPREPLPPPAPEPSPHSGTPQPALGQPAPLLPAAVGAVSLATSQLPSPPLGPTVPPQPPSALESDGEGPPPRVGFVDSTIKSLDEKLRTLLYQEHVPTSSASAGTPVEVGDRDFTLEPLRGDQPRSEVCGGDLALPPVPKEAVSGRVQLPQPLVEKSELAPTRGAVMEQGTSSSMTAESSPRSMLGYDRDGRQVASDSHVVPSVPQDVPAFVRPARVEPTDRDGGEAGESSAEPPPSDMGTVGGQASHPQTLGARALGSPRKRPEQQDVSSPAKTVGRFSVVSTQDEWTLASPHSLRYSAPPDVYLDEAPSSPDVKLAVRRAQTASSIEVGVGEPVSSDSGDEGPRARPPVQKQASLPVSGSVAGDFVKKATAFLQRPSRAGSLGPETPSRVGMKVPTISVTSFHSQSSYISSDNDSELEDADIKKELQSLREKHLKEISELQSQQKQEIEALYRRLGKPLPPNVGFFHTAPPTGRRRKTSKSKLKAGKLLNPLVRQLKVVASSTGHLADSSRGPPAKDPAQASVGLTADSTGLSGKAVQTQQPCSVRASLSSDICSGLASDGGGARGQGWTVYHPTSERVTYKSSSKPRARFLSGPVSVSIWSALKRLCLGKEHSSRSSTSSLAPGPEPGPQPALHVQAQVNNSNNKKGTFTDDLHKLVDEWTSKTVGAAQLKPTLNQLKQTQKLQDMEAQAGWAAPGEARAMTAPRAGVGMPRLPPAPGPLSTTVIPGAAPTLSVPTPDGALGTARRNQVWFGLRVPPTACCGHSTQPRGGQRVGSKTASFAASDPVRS

BDNF/NT-3 growth factors receptor (Homo sapiens), sequence (Q16620 32-822 limits assumed): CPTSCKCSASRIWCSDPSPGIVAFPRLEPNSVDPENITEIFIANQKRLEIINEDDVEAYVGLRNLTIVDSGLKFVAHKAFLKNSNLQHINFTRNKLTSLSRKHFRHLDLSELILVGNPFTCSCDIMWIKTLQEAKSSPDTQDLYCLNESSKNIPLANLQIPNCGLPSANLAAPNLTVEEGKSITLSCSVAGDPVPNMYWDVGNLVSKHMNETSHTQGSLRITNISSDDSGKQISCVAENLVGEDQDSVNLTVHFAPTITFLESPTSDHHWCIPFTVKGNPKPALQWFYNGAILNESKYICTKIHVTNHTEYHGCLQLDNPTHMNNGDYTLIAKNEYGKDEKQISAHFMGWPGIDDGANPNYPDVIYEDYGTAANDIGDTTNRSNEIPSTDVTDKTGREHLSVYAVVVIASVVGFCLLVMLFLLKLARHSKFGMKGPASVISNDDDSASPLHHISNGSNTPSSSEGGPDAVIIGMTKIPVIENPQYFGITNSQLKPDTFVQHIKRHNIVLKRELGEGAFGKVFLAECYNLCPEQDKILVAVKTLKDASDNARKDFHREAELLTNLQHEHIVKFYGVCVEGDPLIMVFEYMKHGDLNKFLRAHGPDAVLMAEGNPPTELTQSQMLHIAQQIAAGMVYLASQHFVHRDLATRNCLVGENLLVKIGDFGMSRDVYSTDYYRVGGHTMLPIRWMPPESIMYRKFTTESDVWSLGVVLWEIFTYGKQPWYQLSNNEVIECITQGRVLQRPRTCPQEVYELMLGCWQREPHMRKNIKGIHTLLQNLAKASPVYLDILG
Angiopoietin-1 receptor (Homo sapiens), sequence (Q02763 whole entry): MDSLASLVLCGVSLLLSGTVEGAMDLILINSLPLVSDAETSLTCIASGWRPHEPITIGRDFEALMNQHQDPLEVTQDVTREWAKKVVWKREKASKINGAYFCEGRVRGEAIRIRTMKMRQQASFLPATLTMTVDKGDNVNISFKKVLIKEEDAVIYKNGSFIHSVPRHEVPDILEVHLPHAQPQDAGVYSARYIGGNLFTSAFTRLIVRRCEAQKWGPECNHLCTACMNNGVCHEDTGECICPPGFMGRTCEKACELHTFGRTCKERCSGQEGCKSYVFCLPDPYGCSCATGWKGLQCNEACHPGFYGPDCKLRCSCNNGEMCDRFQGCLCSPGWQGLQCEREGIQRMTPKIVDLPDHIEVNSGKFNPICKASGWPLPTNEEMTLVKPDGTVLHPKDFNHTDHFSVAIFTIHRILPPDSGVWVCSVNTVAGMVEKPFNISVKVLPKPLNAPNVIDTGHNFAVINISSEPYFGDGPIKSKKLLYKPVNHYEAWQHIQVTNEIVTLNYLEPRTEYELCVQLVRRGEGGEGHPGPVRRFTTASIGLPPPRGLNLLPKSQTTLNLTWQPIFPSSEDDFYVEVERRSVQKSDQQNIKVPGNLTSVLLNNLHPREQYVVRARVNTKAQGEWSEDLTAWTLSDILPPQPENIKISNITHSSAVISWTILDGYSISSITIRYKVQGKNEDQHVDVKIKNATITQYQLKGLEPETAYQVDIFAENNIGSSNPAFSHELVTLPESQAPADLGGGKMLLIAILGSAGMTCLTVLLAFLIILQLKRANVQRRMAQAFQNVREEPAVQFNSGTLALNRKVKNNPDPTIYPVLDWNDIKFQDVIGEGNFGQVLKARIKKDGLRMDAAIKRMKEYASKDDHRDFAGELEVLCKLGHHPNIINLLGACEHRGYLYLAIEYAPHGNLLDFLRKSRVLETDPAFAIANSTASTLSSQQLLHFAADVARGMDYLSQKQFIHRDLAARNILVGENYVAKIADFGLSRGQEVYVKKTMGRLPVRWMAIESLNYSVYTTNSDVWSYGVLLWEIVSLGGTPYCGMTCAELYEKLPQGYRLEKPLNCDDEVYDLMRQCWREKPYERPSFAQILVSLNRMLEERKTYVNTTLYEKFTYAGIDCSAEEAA
Serine/threonine-protein kinase VRK2 (Homo sapiens), sequence (Q86Y07 whole entry): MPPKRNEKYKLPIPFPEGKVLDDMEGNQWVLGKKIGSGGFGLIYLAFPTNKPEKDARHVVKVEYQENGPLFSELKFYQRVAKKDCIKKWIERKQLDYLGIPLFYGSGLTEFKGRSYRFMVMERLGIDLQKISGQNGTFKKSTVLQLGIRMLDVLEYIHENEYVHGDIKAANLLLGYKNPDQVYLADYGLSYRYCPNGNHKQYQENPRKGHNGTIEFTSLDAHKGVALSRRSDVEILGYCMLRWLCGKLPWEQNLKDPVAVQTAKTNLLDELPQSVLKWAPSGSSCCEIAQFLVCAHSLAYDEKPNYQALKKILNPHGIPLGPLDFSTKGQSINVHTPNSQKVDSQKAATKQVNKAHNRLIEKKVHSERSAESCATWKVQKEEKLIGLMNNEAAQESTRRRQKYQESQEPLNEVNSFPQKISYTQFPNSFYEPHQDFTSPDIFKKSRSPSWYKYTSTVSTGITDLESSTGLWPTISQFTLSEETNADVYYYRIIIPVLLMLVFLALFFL

Row | Structure (SMILES) | residual activity [1] [%] | residual activity [2] [%] | residual activity [3] [%] | residual activity [4] [%] | residual activity [5] [%] | residual activity [6] [%] | residual activity [7] [%] | residual activity [8] [%] | residual activity [9] [%] | residual activity [10] [%] | residual activity [11] [%] | residual activity [12] [%] | residual activity [13] [%] | residual activity [14] [%] | residual activity [15] [%] | residual activity [16] [%] | residual activity [17] [%] | residual activity [18] | residual activity [19] [%] | residual activity [20]
1 | CCN(CC)CCCCN1c2ccccc2Oc2ccc(Cl)cc21 | 105 | 102 | 98 | 92 | 78 | 105 | 71 | 90 | 101 | 107 | 87 | 99 | 81 | 116 | 96 | 111 | 98 | 126% (inactive) | 99 | 122% (inactive)
2 | C[C@@H](N)[C@H]1CC[C@H](C(=O)Nc2ccncc2)CC1 | 97 | 90 | 99 | 83 | 98 | 84 | 78 | 112 | 105 | 106 | 99 | 100 | 94 | 85 | 39 | 95 | 68 | 96% (inactive) | – | 95% (inactive)
3 | Ic1cccc(CSc2nnc(-c3ccncc3)o2)c1 | 78 | 86 | 82 | 90 | 64 | 104 | 84 | 87 | 64 | 32 | 28 | 75 | 81 | 98 | – | 86 | 92 | 92% (inactive) | 79 | 87% (inactive)
4 | CO[C@H]1[C@@H](OC)C[C@H](C)[C@@H](OC)C2=CC(=O)C=C(NC(=O)/C(C)=C/C=C/[C@H](OC)[C@@H](OC(N)=O)/C(C)=C/[C@@H]1C)C2=O | 100 | 88 | 75 | 89 | 84 | 84 | 76 | 120 | 118 | 113 | 99 | 89 | 103 | 100 | 95 | 88 | 92 | 108% (inactive) | 96 | 100% (inactive)
5 | Cn1cnc2cc3c(Nc4cccc(Br)c4)ncnc3cc21 | 99 | 96 | 106 | 82 | 73 | 74 | 34 | 87 | 82 | 107 | 68 | 89 | 60 | 106 | 99 | 112 | 74 | 98% (inactive) | 95 | 105% (inactive)
6 | N#CC(C#N)=C(N)/C(C#N)=C/c1ccc(O)cc1 | 98 | 96 | – | 90 | 88 | 84 | 74 | 121 | 119 | 99 | 116 | 78 | 67 | – | – | 100 | 92 | 100% (inactive) | 94 | –
7 | CN(C)CCCn1cc(C2=C(c3c[nH]c4ccccc34)C(=O)NC2=O)c2ccccc21 | 86 | 37 | – | 113 | 65 | 120 | 60 | 48 | 13 | 36 | 14 | – | 79 | 110 | 88 | 101 | 61 | 119% (inactive) | 76 | 120% (inactive)
8 | Cc1nc(-c2ccccc2)c(-c2ccncc2)o1 | 100 | 88 | 98 | 103 | 42 | 100 | 122 | 117 | 95 | 55 | 53 | 86 | 88 | 118 | 112 | 104 | 104 | 109% (inactive) | 103 | 117% (inactive)
